Bioassay records: PubChem BioAssay, The Scripps Research Institute Molecular Screening Center
Rows were chosen to be rich in hits. Some 2% of all compounds tested hit in one or more screens of this group.
LYPLA2 inh: LYPLA2 (human) inhibition in PME1 counter-screen. AID 2177. actives 0.38% (n = 320,000). recombinant LYPLA2, FP-Rh probe fluorescence polarization. O95372. inhibition, % at 5.9 µM;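 active means inhibition above the screen-wide mean plus 3 SD, limit set per campaign, cut at about 26% in these data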;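 further: 0% = LYPLA2 with DMSO and 100% = wells lacking LYPLA2 enzyme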
Target sequence (O95372 whole entry, looked up): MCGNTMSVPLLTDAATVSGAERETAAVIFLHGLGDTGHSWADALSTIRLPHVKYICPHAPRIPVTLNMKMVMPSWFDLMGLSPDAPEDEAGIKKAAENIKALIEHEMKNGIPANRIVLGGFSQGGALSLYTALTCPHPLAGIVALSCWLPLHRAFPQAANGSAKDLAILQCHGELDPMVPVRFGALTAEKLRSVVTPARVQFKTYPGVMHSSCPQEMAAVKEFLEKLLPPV
PME-1 inh: PME-1 (human) inhibition | Q9Y570 | recombinant PME-1, FP-Rh probe fluorescence polarization | inhibition, % at 5.9 µM | actives 0.53% (n = 320,000);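 active means inhibition above the campaign mean of all compounds plus 3 SD, cut at about 26% in these data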;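 further: competitive labeling of PME-1 active site by serine hydrolase directed probe; 0% = PME-1 with DMSO and 100% = wells lacking PME-1 enzyme; inhibitors block probe labeling so polarization falls and inhibition rises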
Fam108B inh: counter-screen for RBBP9 inhibitors: inhibitors of mouse Fam108B; AID 1947; inhibition, % at 9.51 µM; actives 0.33% (n = 300,000); recombinant Fam108B, FP-Rh probe fluorescence polarization;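 active means inhibition above the screen mean inhibition plus 3 SD, computed separately per campaign, cut at about 18% in these data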;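 further: inhibitors lower polarization as less probe binds the enzyme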
LYPLA1 inh: LYPLA1 (human) inhibition in PME1 counter-screen; inhibition, % at 5.9 µM; actives 0.16% (n = 320,000); recombinant LYPLA1, FP-Rh probe fluorescence polarization; AID 2174; O75608;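 active means inhibition above the mean of all tested compounds plus 3 SD, set per campaign, cut at about 14% in these data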;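 further: inhibitors block serine hydrolase probe labeling of LYPLA1 so polarization falls; 0% = enzyme with DMSO and 100% = wells lacking LYPLA1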
Target sequence (O75608 whole entry, looked up): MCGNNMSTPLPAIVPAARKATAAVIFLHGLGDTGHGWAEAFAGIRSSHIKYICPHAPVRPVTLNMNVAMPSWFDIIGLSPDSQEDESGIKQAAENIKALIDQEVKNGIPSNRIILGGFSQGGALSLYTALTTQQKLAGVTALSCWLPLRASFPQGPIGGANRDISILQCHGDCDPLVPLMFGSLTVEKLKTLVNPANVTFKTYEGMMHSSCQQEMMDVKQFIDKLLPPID
GSTO1 inh: blocks human GSTO1 in RBBP9 counter-screen | inhibition, % at 5.96 µM | AID 1974 | P78417 | actives 1.1% (n = 300,000) | recombinant GSTO1, activity-based probe fluorescence polarization;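 active means inhibition above the campaign mean inhibition plus 3 SD, cut at about 35% in these data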;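 further: 0% = GSTO1-1 with DMSO and 100% = wells lacking GSTO1-1 enzyme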
PREPL inh: inhibits the human prolyl oligopeptidase-like enzyme | Q4J6C6 | recombinant PREPL, fluorescence polarization activity-based probe | inhibition, % at 5.96 µM | actives 0.68% (n = 320,000) | AID 2751;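 further: 0% = enzyme with DMSO and 100% = wells lacking enzyme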
PREPL confirm: confirmation of human PREPL enzyme inhibitors. actives 67% (n = 2,000). inhibition, % at 5.96 µM. recombinant PREPL, fluorescence polarization activity probe. AID 2803. shares compounds with PREPL inh;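 further: 0% = protein with DMSO and 100% = wells lacking protein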
Starred values were filed as active, the others as inactive; x = no result given. Unless noted, no stated cut-off is given here; in the data, active means inhibition above about 43%; inactive means the rest.

SMILES | LYPLA2 inh | PME-1 inh | Fam108B inh | LYPLA1 inh | GSTO1 inh | PREPL inh | PREPL confirm
O=C(NC1CCSC1=O)C1CCCCC1 (centres undefined) | 7 | -1 | 3 | 2 | 5 | -6 | x
O=C(NC(=S)Nc1ccc(Cl)cn1)c1cc([N+](=O)[O-])ccc1N1CCOCC1 | -5 | -1 | 0 | -3 | 2 | -4 | x
C[C@H]1CN([C@@H](C)CO)C(=O)Cc2cc(NC(=O)CCN3CCOCC3)ccc2O[C@@H]1CN(C)Cc1ccc(Oc2ccccc2)cc1 | x | x | x | x | x | 53* | 54*
CCO[C@H]1OC(C(=O)N2CCN(Cc3ccc4c(c3)OCO4)CC2)=C[C@@H](c2csc3ccccc23)[C@@H]1CCCO | 5 | 1 | -3 | 0 | 4 | 54* | 46*
CCN1C(=O)[C@H]2[C@@H](c3ccc(-c4ccc(Cl)c(Cl)c4)cc3)N[C@@](C)(C(=O)OC)[C@H]2C1=O | 22 | -8 | -2 | 9 | 2 | 46* | 43
Cc1cc(C(=O)N2CCCC(N3CCN(c4cccc(C(F)(F)F)c4)CC3)C2)nn1C (centres undefined) | 13 | -3 | 3 | 5 | 1 | 8 | x
CCN1CCN(c2cc(C)c3cc(NC(=O)CCC(=O)N4CCN(c5ccccc5)CC4)ccc3n2)CC1 | 1 | 0 | -4 | 1 | 4 | 49* | 47*
O=C(C1=C[C@@H](c2ccc(Br)cc2)C[C@@H](OCCCCO)O1)N1CCN(Cc2ccccc2)CC1 | 7 | 1 | 0 | -4 | -3 | 63* | 57*
CCN(CC)c1ccc(C=Nc2ccc(C)cc2C)c(O)c1 | -2 | 4 | 6 | 1 | 6 | -6 | x
COc1ccc(NCc2nnc(SCc3ccc(Cl)cc3)n2-c2ccccc2)cc1 | 3 | 3 | 1 | 4 | 5 | 52* | 49*
Nc1[nH]n(-c2ccccc2)c(=O)c1N=Nc1ccc2c(c1)OCO2 | 6 | 33* | 18 | 2 | 15 | 45* | 47*
COc1ccc(S(=O)(=O)N2CCN(C(=O)N3CCOCC3)C2C)cc1 (centres undefined) | 3 | -3 | 4 | 3 | 3 | 10 | x
O=C(Cc1ccc2c(c1)OCCO2)N1CCN(S(=O)(=O)c2cccc(C(F)(F)F)c2)CC1 | -2 | 2 | -2 | -5 | -1 | 81* | 5
CN(c1ccccc1)S(=O)(=O)c1cccc(NC(=O)c2cc(=O)c3ccccc3o2)c1 | -51 | -25 | -18 | -36 | -36 | 1 | x
COc1cc(/C=N/N=C(N)N)ccc1OCc1ccccc1Cl | -5 | 2 | -3 | -4 | 1 | 49* | 48*
O=C1N/C(=C/c2ccc(N3CCOCC3)cc2)C(=O)N1Cc1ccc(F)cc1 | 0 | -1 | 4 | 3 | 11 | 48* | 75*
CN(C)c1ccc(C(CNC(=O)c2ccccc2Br)c2c[nH]c3ccccc23)cc1 (centres undefined) | 1 | 3 | 0 | 0 | 2 | 56* | 31
COc1ccccc1NC(=O)C1CCN(C(=O)c2ccco2)CC1 | 3 | 2 | 2 | -1 | 6 | -11 | x
Cc1cc(O)c(CN(C)C)c2c1C(=O)/C(=C/c1ccco1)O2 | 1 | -2 | -1 | -2 | 11 | -2 | x
COc1ccc(C(=O)NNC(=S)NC(=O)c2cccc([N+](=O)[O-])c2)cc1 | -5 | 2 | -1 | 0 | 9 | 7 | x
Cc1noc(C)c1CN1C(=O)c2ccccc2C1=O | -5 | -5 | 0 | -3 | 15 | 4 | x
Oc1ccccc1CNc1cccc2cccnc12 | 12 | 3 | 8 | -1 | 33 | 45* | 15
O=C(O/N=C(\c1ccccc1)c1ccncc1)c1ccccc1Cl | -8 | 2 | 0 | -2 | 7 | 54* | 42
Cc1ccc(C)c(S(=O)(=O)Nc2cc3c4c(c2)CCC(=O)N4CCC3)c1 | 7 | 10 | 2 | 3 | -2 | 9 | x
O=C(Nc1cccc(S(=O)(=O)C(F)F)c1)c1ccc(S(=O)(=O)N2CCOCC2)cc1 | -6 | -1 | 0 | -5 | -7 | 2 | x
SMILES | LYPLA2 inh | PME-1 inh | Fam108B inh | LYPLA1 inh | GSTO1 inh | PREPL inh | PREPL confirm
COC(=O)c1cc(S(=O)(=O)Nc2cccc(-c3cnco3)c2)oc1C | -6 | 4 | -1 | 0 | 5 | -3 | x
Cc1onc(-c2ccccc2)c1C(=O)NNC(=O)c1ccccc1 | -1 | -2 | x | 0 | x | 5 | x
COc1ccccc1NCC(=O)N/N=C/c1c(O)ccc2ccccc12 | 3 | 18 | 7 | -2 | 18 | 8 | x
Cn1c(=O)c2[nH]c(N=NNc3ccccc3F)nc2n(C)c1=O | 2 | -3 | -8 | 1 | 14 | 6 | x
CC[C@@H](C)[C@@H]1CN([C@@H](CN2CCC[C@H]2CN2C(N)=NC[C@H]2C(C)C)C(C)C)C(=N)N1CCc1ccc(Cl)c(Cl)c1 | x | x | x | x | x | 60* | 50*
Cc1c(C#N)c(N=CN(C)C)c(C(=O)c2ccc(Br)cc2)n1-c1ccc(Cl)cc1 | 2 | 3 | 1 | 1 | 5 | 48* | 53*
COc1ccc(N2CCc3c(C)nc4c(OC)cc(OC)cc4c32)cc1 | 6 | 5 | -2 | 6 | -2 | 52* | 49*
O=C(OCC(=O)N1CCN(c2ccccc2)CC1)c1ncc(Cl)c(Cl)c1Cl | 1 | -3 | 0 | 5 | -2 | -13 | x
COC(=O)c1c(NC(=O)CN2C(=O)C(=O)N(C(C)C)C2=O)sc(C)c1C | -3 | 1 | x | -1 | x | 6 | x
NC(=O)c1nnn(-c2nonc2N)c1-c1ccc([N+](=O)[O-])cc1 | 3 | 1 | -2 | 0 | -5 | 15 | x
COc1cc(/C=N/n2cnnc2)ccc1OCc1ccccc1 | 1 | -3 | -6 | 0 | 2 | 46* | 42
Cc1ccn2c(Nc3ccccc3)c(-c3ccccn3)nc2c1 | -3 | 7 | 1 | -1 | 22 | 67* | 63*
Cc1[nH]c2ccc(C(=O)NCCN3CCCCCC3)cc2c1C | -5 | 0 | 3 | -1 | 0 | 61* | 32
O=C(COc1cc(F)ccc1[N+](=O)[O-])Nc1cccc(S(=O)(=O)NC2=NCCC2)c1 | -1 | -4 | x | -2 | x | 3 | x
COc1cccc2[nH]c3c(N4CCN(Cc5ccc6c(c5)OCO6)CC4)ncnc3c12 | -1 | 20 | 4 | -4 | 1 | 73* | 60*
Cc1ccccc1OCCCC(=O)Nc1ccc(N2CCOCC2)cc1 | -1 | 2 | 4 | 3 | 2 | 50* | 34
Cc1ccc(-c2[nH]c3cc(C(=O)NCCCn4ccnc4)ccc3c(=O)c2O)cc1 | -6 | 18 | 6 | -7 | 3 | 55* | 30
CCC1CCc2sc(C(=O)OCC(=O)N(CCOC)c3c(N)n(Cc4ccccc4)c(=O)[nH]c3=O)cc2C1 (centres undefined) | 2 | -10 | -2 | 0 | -6 | -2 | x
